PubChem BioAssay
The source made the active and inactive calls.

What was measured:
[1] = target: Albumin (Bos taurus) (UniProt P02769); experiment: bovine serum albumin binders on microarray, profiling panel, artefact control for SMM control protein annotation, biochemical, small-molecule microarray, Alexa647 label, 635/667 nm fluorescence (AID 1118); details: BSA-A647 binding, fluorescence 635 nm, higher = more signal;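 further: score merges 667 nm emission intensity and signal-to-noise per printed compound spot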
[2] = small-molecule microarray binders of probe aXIP, primary screen, biochemical, NeuroSMM set, 635/667 nm fluorescence (AID 1119); details: higher = more signal, called active from +8 up or from −8 down;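 further: probe is the protein aXip251-270 applied at 1 µg/mL to compound-printed slides; binding of probe to printed compounds measured as 667 nm fluorescence plus signal to noise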
[3] = small-molecule binders of probe aNOTCH3, primary screen, biochemical, small-molecule microarray, 635/667 nm fluorescence (AID 1120); details: higher = more signal;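 further: probe is a biotin-tagged antibody raised against NOTCH3 rather than NOTCH3 protein; score merges spot fluorescence near 667 nm with spot signal to noise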
[4] = small-molecule binders of probe aNOTCH2, primary screen, biochemical, small-molecule microarray, 635/667 nm fluorescence (AID 1121); details: higher = more signal;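 further: score merges feature fluorescence read at 667 nm with its signal to noise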
[5] = target: Carbonic anhydrase 2 (Homo sapiens) (UniProt P00918); experiment: CAII small-molecule binders, profiling panel, biochemical, small-molecule microarray, Alexa647-labelled CAII (AID 1122); details: CAII-A647 binding fluorescence, higher = more signal
[6] = COS7 lysate on small-molecule microarray, probe aHis, 635 nm (AID 1123); details: COS7 cell lysate, fluorescence, higher = more signal;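 further: z-score combines 667nm fluorescence intensity with signal-to-noise per printed compound spot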
[7] = compound binding in COS7 lysate, probe aLAP1, primary screen, cell lysate, small-molecule microarray (AID 1124); details: probe aLAP1, fluorescence, higher = more signal;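 further: lysate comes from COS7 cells expressing LAP1 and is applied at 0.3 µg/mL; score merges spot fluorescence near 667 nm with signal-to-noise over triplicate slides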
[8] = tested on: Sam68 (KHDRBS1); experiment: Sam68 small-molecule binders, primary screen, biochemical, small-molecule microarray, 635 nm fluorescence (AID 1125); details: small-molecule microarray binding, higher = more signal;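 further: score merges 667 nm channel intensity with signal to noise over triplicate slides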
[9] = tested on: Chordin-like protein 2 (CHRDL2); experiment: CHRDL2 small-molecule binders, primary screen, biochemical, small-molecule microarray, 635 nm fluorescence (AID 1126); details: small-molecule microarray binding, fluorescence 635 nm; higher = more signal;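 further: printed compound slides probed with Chrdl2 protein at 4 µg/mL for 1 h at 4 C; score merges 667 nm emission intensity with signal to noise over three replicate slides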
[10] = target: Concanavalin-A (Canavalia ensiformis) (UniProt P02866); experiment: ConA small-molecule binders, primary screen, artefact control for SMM control protein annotation, biochemical, small-molecule microarray, Alexa647 label, 635 nm (AID 1127); details: ConA-A647 binding fluorescence, higher = more signal;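 further: z combines 667 nm emission intensity with signal-to-noise across three replicate slides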
[11] = anti-His antibody binders, primary screen, artefact control for SMM control protein annotation, biochemical, small-molecule microarray, 635 nm fluorescence (AID 1128); details: anti-His Alexa647 antibody binding, higher = more signal;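 further: score merges feature fluorescence with signal-to-noise for each printed compound spot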
[12] = tested on: Human papillomavirus type 1a E7 protein (residues 1-88); experiment: HPV1a E7 small-molecule binders, primary screen, biochemical, small-molecule microarray, residues 1-88, 635 nm (AID 1129); details: small-molecule microarray binding, fluorescence 635 nm; higher = more signal
[13] = target: Focal adhesion kinase 1 (Homo sapiens) (UniProt Q05397); experiment: small-molecule microarray binders of FAK, primary screen, biochemical, 635/667 nm fluorescence, BSA, DTT (AID 1130); details: PTK2 binding, 635 nm fluorescence, higher = more signal;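 further: composite of spot emission at 667 nm and signal to noise over triplicate slides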
[14] = tested on: Fibrinogen (Alexa647-labelled); experiment: fibrinogen binders on compound microarrays, profiling panel, artefact control for SMM control-protein annotation, biochemical, small-molecule microarray, 635/667 nm fluorescence (AID 1131); details: fibrinogen-A647 binding fluorescence, higher = more signal;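 further: z-score merges 667 nm fluorescence with per-spot signal-to-noise over triplicate slides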
[15] = target: Follistatin (Homo sapiens) (UniProt P19883); experiment: follistatin binders on small-molecule microarrays, primary screen, biochemical, small-molecule microarray, 635/667 nm fluorescence (AID 1132); details: FST binding, 635 nm fluorescence, higher = more signal
[16] = target: Fibroblast growth factor 2 (Homo sapiens) (UniProt P09038); experiment: FGF2 binders on small-molecule microarrays, primary screen, biochemical, small-molecule microarray, 635/667 nm fluorescence (AID 1133); details: small-molecule microarray binding, FGF2, fluorescence 635/667; higher = more signal
[17] = mitochondrial membrane potential change in A549 cells, profiling panel, cell-based, JC-1 fluorescence, basal, 24 h, 100 nL (AID 1138); details: higher = more signal;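 further: A549 lung adenocarcinoma cells under basal conditions with no added stimulus; test concentration not given here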
[18] = tested on: Lefty1; experiment: Lefty1 binders on small-molecule microarrays, primary screen, biochemical, small-molecule microarray, 635/667 nm fluorescence (AID 1139); details: small-molecule microarray binding, fluorescence 635/667; higher = more signal
[19] = tested on: wheat germ agglutinin (Triticum aestivum), Alexa647-labelled; experiment: wheat germ agglutinin binders on compound microarrays, profiling panel, artefact control for SMM control-protein annotation, biochemical, small-molecule microarray, 635/667 nm fluorescence (AID 1140); details: WGA-A647 binding, 635 nm fluorescence, higher = more signal;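 further: score merges 667 nm feature emission with signal to noise over triplicate slides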
[20] = target: Luciferin 4-monooxygenase (Photinus pyralis) (UniProt P08659); experiment: firefly luciferase enzyme inhibitors, primary screen, biochemical, luminescence, purified enzyme, 2006 set (AID 1141); details: SteadyGlo luminescence, 30 min, higher = more signal, called active from +8 up or from −8 down;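 further: cell-free assay with purified firefly luciferase at 100 ng per well in PBS; test concentration not given here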
Chain of Luciferin 4-monooxygenase (Photinus pyralis) (P08659 whole entry, looked up): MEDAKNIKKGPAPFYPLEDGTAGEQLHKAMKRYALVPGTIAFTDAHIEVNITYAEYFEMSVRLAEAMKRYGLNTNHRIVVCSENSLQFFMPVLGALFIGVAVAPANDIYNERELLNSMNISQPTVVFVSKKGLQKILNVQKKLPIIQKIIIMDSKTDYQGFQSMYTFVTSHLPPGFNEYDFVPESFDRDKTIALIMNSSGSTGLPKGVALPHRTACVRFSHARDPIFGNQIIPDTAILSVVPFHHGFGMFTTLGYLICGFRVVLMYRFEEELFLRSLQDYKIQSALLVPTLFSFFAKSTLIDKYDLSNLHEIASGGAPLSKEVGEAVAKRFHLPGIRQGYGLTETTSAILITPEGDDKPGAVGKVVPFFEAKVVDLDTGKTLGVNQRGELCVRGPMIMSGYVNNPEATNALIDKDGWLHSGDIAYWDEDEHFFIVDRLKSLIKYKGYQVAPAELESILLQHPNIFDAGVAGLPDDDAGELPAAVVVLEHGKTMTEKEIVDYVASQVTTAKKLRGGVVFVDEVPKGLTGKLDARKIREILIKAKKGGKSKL

Chain of Albumin (Bos taurus) (P02769 whole entry, looked up): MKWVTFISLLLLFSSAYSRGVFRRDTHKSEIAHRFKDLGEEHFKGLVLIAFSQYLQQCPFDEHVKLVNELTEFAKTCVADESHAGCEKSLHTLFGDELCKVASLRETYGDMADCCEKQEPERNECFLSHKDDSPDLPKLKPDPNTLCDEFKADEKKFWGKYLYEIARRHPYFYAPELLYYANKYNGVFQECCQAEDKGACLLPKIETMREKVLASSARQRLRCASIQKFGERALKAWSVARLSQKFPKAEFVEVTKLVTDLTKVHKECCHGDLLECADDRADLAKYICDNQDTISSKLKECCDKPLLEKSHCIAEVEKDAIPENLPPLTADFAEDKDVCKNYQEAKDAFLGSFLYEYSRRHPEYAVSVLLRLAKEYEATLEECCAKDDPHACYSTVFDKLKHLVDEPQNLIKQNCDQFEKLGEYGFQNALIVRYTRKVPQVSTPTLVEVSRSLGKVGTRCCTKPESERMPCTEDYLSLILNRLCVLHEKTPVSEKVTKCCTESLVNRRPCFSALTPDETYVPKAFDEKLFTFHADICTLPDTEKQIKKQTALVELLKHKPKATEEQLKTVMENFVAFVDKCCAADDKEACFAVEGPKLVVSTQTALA
Chain of Follistatin (Homo sapiens) (P19883 whole entry, looked up): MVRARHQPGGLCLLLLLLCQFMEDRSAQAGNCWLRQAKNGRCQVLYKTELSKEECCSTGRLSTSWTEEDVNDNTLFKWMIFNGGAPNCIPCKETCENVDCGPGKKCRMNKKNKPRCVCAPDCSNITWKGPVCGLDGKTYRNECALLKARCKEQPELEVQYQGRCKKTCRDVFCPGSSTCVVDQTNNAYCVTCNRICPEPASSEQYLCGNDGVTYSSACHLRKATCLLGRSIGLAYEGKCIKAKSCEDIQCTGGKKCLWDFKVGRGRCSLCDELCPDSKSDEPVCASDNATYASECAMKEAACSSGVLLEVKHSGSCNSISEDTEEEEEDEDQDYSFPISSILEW
Chain of Focal adhesion kinase 1 (Homo sapiens) (Q05397 whole entry, looked up): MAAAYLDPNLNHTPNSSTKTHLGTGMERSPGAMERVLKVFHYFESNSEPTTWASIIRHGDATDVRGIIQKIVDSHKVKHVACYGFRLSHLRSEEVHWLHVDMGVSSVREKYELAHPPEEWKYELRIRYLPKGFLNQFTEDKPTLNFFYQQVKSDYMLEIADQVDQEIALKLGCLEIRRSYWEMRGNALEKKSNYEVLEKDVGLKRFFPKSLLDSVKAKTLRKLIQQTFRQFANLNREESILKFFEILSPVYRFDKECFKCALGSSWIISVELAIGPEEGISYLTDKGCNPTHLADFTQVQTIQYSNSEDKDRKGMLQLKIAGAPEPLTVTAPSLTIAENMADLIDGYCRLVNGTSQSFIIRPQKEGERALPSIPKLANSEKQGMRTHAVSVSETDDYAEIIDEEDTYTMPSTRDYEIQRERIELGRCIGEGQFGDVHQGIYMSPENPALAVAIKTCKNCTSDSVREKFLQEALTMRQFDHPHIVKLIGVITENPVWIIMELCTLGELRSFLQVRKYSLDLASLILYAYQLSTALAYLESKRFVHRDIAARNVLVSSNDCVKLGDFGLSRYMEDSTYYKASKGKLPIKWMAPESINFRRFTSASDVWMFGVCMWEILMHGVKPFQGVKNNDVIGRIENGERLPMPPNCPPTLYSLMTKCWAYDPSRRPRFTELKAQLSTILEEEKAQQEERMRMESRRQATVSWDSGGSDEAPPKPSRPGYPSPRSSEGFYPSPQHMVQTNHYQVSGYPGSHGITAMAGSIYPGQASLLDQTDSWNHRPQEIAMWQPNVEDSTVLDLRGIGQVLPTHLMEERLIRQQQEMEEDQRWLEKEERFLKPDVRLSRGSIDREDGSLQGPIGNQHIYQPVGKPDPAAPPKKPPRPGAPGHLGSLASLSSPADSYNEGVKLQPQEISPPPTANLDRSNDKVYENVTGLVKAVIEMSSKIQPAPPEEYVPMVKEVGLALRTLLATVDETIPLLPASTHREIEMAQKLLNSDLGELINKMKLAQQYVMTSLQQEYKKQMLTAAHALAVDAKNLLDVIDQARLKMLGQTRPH
Chain of Fibroblast growth factor 2 (Homo sapiens) (P09038 whole entry, looked up): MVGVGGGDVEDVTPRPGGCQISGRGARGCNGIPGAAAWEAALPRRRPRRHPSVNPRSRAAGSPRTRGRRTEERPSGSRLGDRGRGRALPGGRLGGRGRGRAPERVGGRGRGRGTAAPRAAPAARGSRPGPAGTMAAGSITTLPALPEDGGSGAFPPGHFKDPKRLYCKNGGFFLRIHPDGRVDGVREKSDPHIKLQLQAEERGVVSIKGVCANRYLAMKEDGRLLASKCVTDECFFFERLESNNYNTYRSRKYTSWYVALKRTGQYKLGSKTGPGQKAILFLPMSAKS
Chain of Concanavalin-A (Canavalia ensiformis) (P02866 whole entry, looked up): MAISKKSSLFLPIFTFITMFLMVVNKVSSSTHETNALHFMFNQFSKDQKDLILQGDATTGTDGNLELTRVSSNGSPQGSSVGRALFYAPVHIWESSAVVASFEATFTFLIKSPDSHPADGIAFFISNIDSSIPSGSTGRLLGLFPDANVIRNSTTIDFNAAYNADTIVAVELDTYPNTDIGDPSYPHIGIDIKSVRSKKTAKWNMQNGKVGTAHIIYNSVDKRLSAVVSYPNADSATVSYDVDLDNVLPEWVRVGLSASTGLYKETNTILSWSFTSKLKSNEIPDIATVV

Compound	composite z-score [1]	composite Z-score [2]	composite z-score [3]	composite z-score [4]	composite z-score [5]	composite z-score [6]	composite z-score [7]	composite z-score [8]	composite z-score [9]	composite z-score [10]	composite z-score [11]	composite z-score [12]	composite z-score [13]	composite z-score [14]	composite z-score [15]	composite z-score [16]	z-score [17]	composite z-score [18]	composite z-score [19]	z-score [20]
O=C(c1ccccc1)N1Cc2ccccc2C[C@@]2(N=C(c3ccc(OCCCO)cc3)O[C@H]2c2ccccc2)C1=O	-0.106	1.71 (inactive)	0.0193	-0.0876	0.588	2.43	0.548	1.3	0.639	1.05	1.89	1.21	1.18	0.826	1.44	1.44	-1.85	0.984	-0.17	-1.29 (inactive)
CC(C)c1ccc(NN2C(C(O)C3CCCCC3)C=CC3C(=O)N(c4ccccc4)C(=O)C32)cc1 (stereo not given)	0.98	0.637 (inactive)	0.286	0.0836	0.632	1.78	0.948	1.31	-0.261	1.14	1.04	1.21	0.401	0.987	0.946	0.66	0.257	1.29	1.27	-1.36 (inactive)
COC(=O)c1c2oc(c1C(=O)OC)C(=O)N[C@H](Cc1ccccc1)Cn1cc(nn1)C1(CCCCC1)NC(=O)N[C@H](CO)CC2	0.264	0.605 (inactive)	-0.0113	-0.15	0.765	0.856	0.474	0.0112	-0.2	-1.71	0.633	-0.594	0.714	-0.252	-0.328	0.94	-0.318	0.114	0.722	0.181 (inactive)
